The whole screen tested about 340,000 compounds, of which about 8,500 (2.5%) were called active. Only a selection was taken, and actives are over-represented in it overall. Unmarked numbers belong to inactive results.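 How the source made its calls: active means melting temperature shift of at least 10% of the positive control shift, at one fixed dose; inactive means the rest.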
The molecules below were run on Glutamate receptor ionotropic, NMDA 3A (GRIN3A) ligand-binding domain (assay: binders of NR3A ligand-binding domain, primary screen, biophysical, differential scanning fluorimetry, uHTS (AID 1259313)). Settings: NR3A LBD differential scanning fluorimetry, at 25 µM, active compounds read high, 0% = protein alone, 100% = glycine-bound protein.

Row | SMILES | Tm shift relative to glycine control
1 | O=C(CCc1ccc(S(=O)(=O)N2CCOCC2)cc1)OCC(=O)c1ccc(Br)cc1 | -0.17%
2 | Cc1ccccc1-n1c(C)cc(/C=C2\NC(=O)NC2=O)c1C | -2.81%
3 | Nc1nonc1-n1nnc(C(=O)N/N=C/C2CCCCC2)c1-c1ccccc1 | 0.68%
4 | Cc1ccccc1NC(=O)C(C)c1ccc(-c2ccccc2)c(F)c1 (stereo not given) | -4.35%
5 | COc1ccc(Cl)cc1NC(=O)NC(C)C(C)(C)C (stereo not given) | -7.8%
6 | O=C(CN1C(=O)C2C3C=CC(C3)C2C1=O)Nc1nc(-c2ccccn2)cs1 (stereo not given) | 17.6% (active)
7 | CCOC(=O)C[C@H]1c2ccc(C(F)(F)F)cc2S(=O)(=O)N1c1ccccc1 | -5.05%
8 | O=C(Nc1c(Cl)cccc1Cl)C1CCC1 | 12.7% (active)
9 | COc1ccc(/C=C/C(=O)OCC(=O)NCc2cccs2)cc1OC | 0.79%
10 | C[C@@H](Nc1nc(-c2ccccc2)nc2c1oc1ccccc12)C(=O)O | 5.42%
11 | O=C(CSc1ccccn1)Nc1nc2c(ccc3ccccc32)s1 | -2.83%
12 | COc1ccc(Br)c2c1C(=O)CC2 | 2.15%
13 | CCOc1ccc(/C(O)=C2\C(=O)C(=O)N(c3ccc(OC)cc3)C2c2ccccc2[N+](=O)[O-])cc1 (stereo not given) | -0.41%
14 | COc1ccc(NS(=O)(=O)c2ccc(NC(=O)c3ccc(N(C)S(C)(=O)=O)cc3)cc2)cc1 | -0.38%
15 | CC(=O)c1ccc(S(=O)(=O)NC2CC(=O)N(c3ccc4c(c3)OCCO4)C2)cc1 (stereo not given) | 15.5% (active)
16 | COc1ccc(OC)c(-c2csc(NC(=O)COC(=O)C3CC3)n2)c1 | -1.41%
17 | COc1cc(C(C)=O)ccc1OC(C)C(=O)Nc1ccc(S(=O)(=O)N2CCCC2)cc1 (stereo not given) | 1.81%
18 | CCOC(=O)N1CCN(C(=O)COc2ccc3oc4c(c3c2)CCCC4)CC1 | 1.71%
19 | COc1ccc(NC(=O)Nc2ccc3nc(C)c(C)nc3c2)cc1 | 19% (active)
20 | Cc1cc(C(=O)CC#N)c(C)n1CC(F)(F)F | 0.49%

Row | SMILES | Tm shift relative to glycine control
21 | Cc1ccc(S(=O)(=O)NCC(=O)N(CC(=O)NCC2CCCO2)c2cccc(F)c2)cc1 (stereo not given) | -1.71%
22 | COc1ccc2nc(SCC(=O)Nc3c(C)cc(C)cc3C)[nH]c2c1 | 2.89%
23 | COc1cc(/C=N/Nc2nc3ccccc3s2)ccc1O | 20.7% (active)
24 | CCC1(CC)NC(=O)N(Cc2nc3ccccc3s2)C1=O | -0.61%
25 | Cc1ccc(/C=N/NC(=O)CN2CCN(Cc3ccccc3)CC2)s1 | -1.47%
26 | COc1ccc(NC(=O)c2cn(-c3ccccc3)nc2SC)cc1 | 18.1% (active)
27 | FC(F)(F)c1cccc(-c2cc3ccccc3nc2N2CCCC2)c1 | -0.24%
28 | CCCNC(=O)Nc1ccccc1C(=O)Nc1ccc(OC)cc1 | 0%
29 | CCOn1c(SC(C)C)nc2ccccc2c1=O | -0.18%
30 | O=C(COC(=O)/C=C/c1cccc(Cl)c1)NCCc1ccccc1 | 0.53%
31 | O=C(Nc1ccc(NC(=O)c2ccc3c(c2)OCO3)cc1)c1cccc(Cl)c1 | 4.36%
32 | O=C(NCc1ccco1)C(c1ccncc1)N(C(=O)Cn1nnc2ccccc21)c1ccccc1 (stereo not given) | -1.69%
33 | CNC(=S)N/N=C/c1ccc(N2CCOCC2)s1 | -0.99%
34 | O=C(CSc1ccccc1)Nc1nnc(/C=C/c2ccccc2)s1 | -4.65%
35 | CCn1c(Cc2cccs2)nnc1SCC(=O)c1ccc(C)cc1 | 11.2% (active)
36 | CCn1c(SCC(=O)NC2CC2)nnc1-c1ccccc1OC | -19.3%
37 | COc1ccc(CNC(=O)c2nnn(CC(=O)Nc3cc(C)cc(C)c3)c2N)cc1 | 29.7% (active)
38 | COC(=O)N/N=C/c1cn(CCCOc2ccc(C)cc2)c2ccccc12 | 12.8% (active)
39 | O=C(c1cc(-c2ccc(Cl)s2)nc2ccccc12)N1CCOCC1 | -0.91%
40 | Cc1ccccc1Nc1nc(N)nc(COC(=O)CCC(=O)c2ccc(F)cc2)n1 | -0.42%

From PubChem BioAssay AID1259313 (Sanford-Burnham Center for Chemical Genomics, 2017)
